Compound activity (PubChem BioAssay)
Lamin A splicing: changes lamin A minigene splicing in HeLa cells; Potency, µM (titrated, usually from 46.1 µM), without a hit: at the highest dose ratio change, negative = inhibition, usual class: inhibitors; hit rate 0.01% among 200,000; AID 1487; HeLa LMNA splicing GFP/RFP minigene ratio, 48 h; active means well fitted inhibition curve with a large enough effect in the signal ratio, with a control signal flat, not every such curve was filed as active; inconclusive means small, poorly fitted or top-dose-only effect, or effect the other way, or a change in a side signal; the % refers to the signal ratio; further: on the % scale 0 is the no-effect control and ±100 the full control effect
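S3 HeLa stable clones carrying a lamin A-EGFP splicing minigene plus DsRed2 were seeded at 600 cells/well in Opti-MEM with 2% FBS, pin-dosed and incubated 48 h at 37°C. Acumen cytometry (488 nm) gave the GFP/RFP total-intensity ratio.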
ALDH1A1 inh: ALDH1A1 (human) enzyme inhibition; P00352; Purified ALDH1A1, NADH fluorescence, propionaldehyde substrate; Potency, µM (titrated, usually from 75.3 µM), for inactives: at the top dose activity, negative = inhibition, most hits filed as inhibitors; hit rate 7.3% among 220,000; active means well fitted inhibition curve with a large enough effect, not every such curve was filed as active; inconclusive means small, poorly fitted or top-dose-only effect, or another doubt; inactive means no such curve, though single readings can be large or run the other way;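 further: plate controls were no enzyme wells and a reference inhibitor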
Target sequence (P00352 whole entry, looked up): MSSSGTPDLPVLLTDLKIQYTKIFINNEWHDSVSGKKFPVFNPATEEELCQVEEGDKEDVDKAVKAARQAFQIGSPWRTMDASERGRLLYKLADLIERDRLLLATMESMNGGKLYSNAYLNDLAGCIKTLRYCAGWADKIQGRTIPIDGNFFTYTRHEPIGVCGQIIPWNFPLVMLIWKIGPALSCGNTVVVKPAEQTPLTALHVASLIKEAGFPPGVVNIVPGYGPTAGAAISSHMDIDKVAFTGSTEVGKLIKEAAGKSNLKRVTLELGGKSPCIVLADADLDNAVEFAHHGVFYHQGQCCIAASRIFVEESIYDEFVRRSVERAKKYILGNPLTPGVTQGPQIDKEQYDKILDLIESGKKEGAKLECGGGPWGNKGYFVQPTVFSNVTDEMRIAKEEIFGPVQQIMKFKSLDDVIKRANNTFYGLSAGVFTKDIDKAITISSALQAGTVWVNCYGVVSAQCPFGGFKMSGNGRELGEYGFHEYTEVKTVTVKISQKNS
Luc counter: counter-screen: inhibitors of Kinase-Glo firefly luciferase. Potency, µM (titrated, usually from 38.3 µM), for inactives: top-dose activity change, negative = inhibition, usual class: inhibitors. Kinase-Glo luciferase, ATP luminescence, 8 min. hit rate 0.28% among 200,000. Q27757; further: on the % scale 0 is the no-effect control and ±100 the full control effect; nearly all actives have a fitted effect of over 60% in size
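Luminescence was the read-out, taken after 8-minute incubation at ambient temperature. Luciferase turned over luciferin with 10 uM ATP in imidazole pH 7.2 buffer containing KCl, MgCl2, Tween 20 and BSA.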
HttQ103 aggreg: inhibitors of mutant huntingtin aggregate formation in PC12 cells. PC12 HttQ103-GFP aggregates, Acumen cytometry, 40 h. AID 1688. hit rate 1.1% among 220,000. Potency, µM (doses to about 46.1 µM), for inactives: at the top dose activity change, negative = inhibition, most hits filed as inhibitors; further: on the % scale 0 is the no-effect control and ±100 the full control effect; nearly all actives have a fitted effect of over 60% in size
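Read-out: GFP aggregate count by laser scanning cytometer (488 nm excitation, 500-530 nm emission, 1–25 µm objects >6 SD above background). Cells: PC12, inducible HTTex1-Q103-GFP, 100 nM tebufenozide; compounds titrated.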
HPGD inh: HPGD (human) dehydrogenase inhibition; hit rate 4.3% among 150,000; purified HPGD, NADH fluorescence kinetic, PGE2 substrate; Potency, µM, for inactives: top-dose activity change, negative = inhibition, hits mostly inhibitors; P15428; AID 894; active means well fitted inhibition curve with a large enough effect, not every such curve was filed as active; inconclusive means small, poorly fitted or top-dose-only effect, or another doubt; inactive means no such curve, though single readings can be large or run the other way; further: on the % scale 0 is the no-effect control and ±100 the full control effect
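20 nM HPGD preincubated 15 min at room temperature with compound in 50 mM Tris-HCl pH 8, 0.01% Tween 20. Started with 1 mM NAD+ and 30 uM prostaglandin E2; NADH fluorescence (360/450 nm) read 5 times over 30-s intervals, last minus first.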
HTT cytoprotect: protects HTT-Q103 PC12 cells, measured by ATP; PC12 HTT-Q103 induced, cytoprotection, ATP luminescence, 40 h; Potency, µM (series often up to 56.4 µM), inactives show cytoprotection (ATP increase), hits mostly activators; hit rate 0.14% among 230,000; further: % of control where 0% means no effect; nearly all actives have a fitted effect of over 45% in size
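PC12 cells with ecdysone-inducible HTT exon 1 Q103-GFP, induced with 100 nM tebufenozide and co-treated with library compounds in a dose series (1536-well, 1500 cells/well). Cytoprotection read as ATP content by ATPlite luminescence.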
Numbers without * were called inactive; [ ] = another dose, or the depositor's remark. Rows were chosen to be rich in hits. Some 9% of all compounds tested hit in one or more screens of this group. Unless noted, the call rests on the fitted dose curve; in most records, active means well fitted curve in the direction sought with a large enough effect; inconclusive means small, poorly fitted or top-dose-only effect, or another doubt; inactive means no such curve, though single readings can be large; an effect the other way counts as inactive or inconclusive. Potency means the concentration at half of the fitted maximal effect.

Cc1cccnc1NC(=O)Nc1ccccc1 was read as HttQ103 aggreg inconclusive and HTT cytoprotect 2%[10 µM].
Screening O=C(O)CCCC(=O)Nc1ccc(Br)cc1 returned Lamin A splicing 1%, ALDH1A1 inh 15%, Luc counter 8%, HttQ103 aggreg 15%[9.22 µM], HPGD inh -4% and HTT cytoprotect 7%.
For COc1ccc(NC(=O)/C=C/c2ccco2)cn1 the results were Lamin A splicing inconclusive, ALDH1A1 inh 7.1µM*, Luc counter -9%, HttQ103 aggreg 24% and HTT cytoprotect -52%.
Screening Cc1csc(NC(=O)c2cc3c(s2)CCCC3)n1 returned Lamin A splicing inconclusive, ALDH1A1 inh inconclusive, HttQ103 aggreg 9% and HTT cytoprotect 1%.
Screening CC1CC2(CCCCC2)N2C(=O)C(=O)c3cccc1c32 (centres undefined) returned Lamin A splicing 5%, ALDH1A1 inh 0.045µM*, Luc counter -2%, HttQ103 aggreg -3%, HPGD inh -8% and HTT cytoprotect -23%.
O=C(CSc1nc(-c2ccco2)cc(C(F)(F)F)n1)Nc1ccc(C(=O)N2CCOCC2)cc1 was read as Lamin A splicing 7%, ALDH1A1 inh -4%, Luc counter -3%, HttQ103 aggreg 1%, HPGD inh 22µM* and HTT cytoprotect 12%[10 µM].
NC1=NC2(CCCCC2)N(c2ccc(F)cc2)C(N)=N1 was read as Lamin A splicing -7%, ALDH1A1 inh 6%, Luc counter 3%, HttQ103 aggreg -10%, HPGD inh 4% and HTT cytoprotect 10%[10 µM].
S=C(Nc1ccc2nsnc2c1)N1CCCC1 was read as Lamin A splicing -21%[46 µM], ALDH1A1 inh 25µM*, Luc counter -28%, HttQ103 aggreg -18%[9.22 µM] and HTT cytoprotect -4%[10 µM].
Screening COc1cc2c(cc1OC)/C(=C/C#N)NC(C)(C)C2 returned Lamin A splicing -4%, ALDH1A1 inh 2µM*, Luc counter -3%, HttQ103 aggreg 11%[9.22 µM], HPGD inh -21% and HTT cytoprotect -34%.
Screening O=S(=O)(CCCc1ccccc1)c1ncn[nH]1 returned Lamin A splicing -1%, ALDH1A1 inh 3%, HttQ103 aggreg -9% and HTT cytoprotect -10%[0.074 µM].
For Cc1ccc(O)c(C2=NCCNC(C(F)(F)C(F)F)=C2)c1 the results were Lamin A splicing 8%, ALDH1A1 inh -3%, Luc counter -6%, HttQ103 aggreg inconclusive, HPGD inh -4% and HTT cytoprotect -2%.
`CCOC(=O)C1CCN(CCC(=O)Nc2cccc(Cl)c2C)CC1` gave Lamin A splicing -8%, ALDH1A1 inh -18%, Luc counter -3%, HttQ103 aggreg 7%, HPGD inh -4% and HTT cytoprotect 5%.
`Cc1ccc(C)c(Cn2c(O)c(N=NC(=S)Nc3ccccc3F)c3ccccc32)c1` gave ALDH1A1 inh 13µM*, Luc counter 0%, HttQ103 aggreg -29% and HTT cytoprotect 7%.
Cc1ccc(NC(=O)/C=C/C(=O)O)c([N+](=O)[O-])c1 was read as Lamin A splicing -3%, ALDH1A1 inh 18µM*, Luc counter 3%, HttQ103 aggreg -2%, HPGD inh -7% and HTT cytoprotect 7%[10 µM].
Screening COCCCNC(=O)CSc1nc2ccccc2c(=O)n1Cc1ccco1 returned Lamin A splicing 3%[46 µM].
`CCOc1ccc(NC(=O)C(c2ccccn2)N(C(=O)CCl)c2ccc(F)cc2)cc1` (centres undefined) gave Lamin A splicing 5%, ALDH1A1 inh 11µM*, Luc counter -2%, HttQ103 aggreg 3%, HPGD inh 1% and HTT cytoprotect 16%[10 µM].
`O=C(CN(Cc1ccccc1)S(=O)(=O)c1ccccc1)N/N=C/c1ccccc1[N+](=O)[O-]` gave Lamin A splicing -13%, ALDH1A1 inh 11µM*, Luc counter 2%, HttQ103 aggreg 1%, HPGD inh -1% and HTT cytoprotect -16%.
For CC(C)OC(=O)CCc1nc2ccccc2[nH]c1=O the results were Lamin A splicing 9%, ALDH1A1 inh inconclusive, Luc counter 0%, HttQ103 aggreg -10%, HPGD inh inconclusive and HTT cytoprotect -8%.
CN=c1scc(-c2ccco2)n1/N=C/c1ccc(O)c(O)c1 was read as Lamin A splicing 22%[46 µM], ALDH1A1 inh 28µM*, Luc counter -8%, HttQ103 aggreg 8.9µM* and HTT cytoprotect -237%.
Screening COC(=O)Cc1c(O)ccn(CCc2c[nH]c3ccc(OC)cc23)c1=O returned ALDH1A1 inh 0%, HttQ103 aggreg -4%[9.22 µM] and HTT cytoprotect -2%[10 µM].
`COc1ccc(NS(=O)(=O)c2ccc(-c3n[nH]c(=S)n3Cc3ccccc3)cc2)cc1` gave HttQ103 aggreg 7%[9.22 µM] and HTT cytoprotect 9%[10 µM].
CCCCCOC(=O)CSc1nnc(-c2cc(OC)c(OC)c(OC)c2)o1 was read as Lamin A splicing -12%, ALDH1A1 inh -5%, Luc counter -1%, HttQ103 aggreg -13%, HPGD inh -3% and HTT cytoprotect 3%[0.074 µM].
O=C(CCCn1c(=S)[nH]c2ccccc2c1=O)N1CCCCC1 was read as Lamin A splicing -5%, ALDH1A1 inh inconclusive, Luc counter 3%, HttQ103 aggreg 14%, HPGD inh 10µM* and HTT cytoprotect 1%[10 µM].
O=C1CC(Sc2nnc(-c3ccccc3O)o2)C(=O)N1c1ccccc1 (centres undefined) was read as Lamin A splicing 8%, ALDH1A1 inh 3.5µM*, Luc counter 1%, HttQ103 aggreg inconclusive, HPGD inh inconclusive and HTT cytoprotect -59%.
COc1cc(CC(=O)OCC(=O)Nc2ccc3c(c2)OCCO3)cc(OC)c1OC was read as Lamin A splicing 1%, ALDH1A1 inh inconclusive, Luc counter 0%, HttQ103 aggreg -6% and HPGD inh -13%.
For CC(C)(C)NC(=O)CSc1nnc(Cc2ccccc2)n1CC1CCCO1 (centres undefined) the results were Lamin A splicing 11%[46 µM], ALDH1A1 inh 8%, Luc counter 1%, HttQ103 aggreg -12%[9.22 µM] and HTT cytoprotect -31%.
